For 40 compounds, inhibition results are on record in ChEMBL document CHEMBL3433997, “St. Jude Leishmania screening dataset” (2016).

SMILES strings stand for the structures.

The target of the first test is Solute carrier family 2, facilitated glucose transporter member 1 (Homo sapiens) (UniProt P11166). Nature of the test: ST_JUDE_LEISH: Cytotoxicity at 2uM final concentration against transgenic Leishmania Mexicana promastigotes LmGLUT1 that are glucose transport deficient and complemented with the human glucose transporter GLUT1. Activity is measured by DNA content using SYBR green in vitro. The class given is functional.
Solute carrier family 2, facilitated glucose transporter member 1 (Homo sapiens), sequence (P11166 whole entry): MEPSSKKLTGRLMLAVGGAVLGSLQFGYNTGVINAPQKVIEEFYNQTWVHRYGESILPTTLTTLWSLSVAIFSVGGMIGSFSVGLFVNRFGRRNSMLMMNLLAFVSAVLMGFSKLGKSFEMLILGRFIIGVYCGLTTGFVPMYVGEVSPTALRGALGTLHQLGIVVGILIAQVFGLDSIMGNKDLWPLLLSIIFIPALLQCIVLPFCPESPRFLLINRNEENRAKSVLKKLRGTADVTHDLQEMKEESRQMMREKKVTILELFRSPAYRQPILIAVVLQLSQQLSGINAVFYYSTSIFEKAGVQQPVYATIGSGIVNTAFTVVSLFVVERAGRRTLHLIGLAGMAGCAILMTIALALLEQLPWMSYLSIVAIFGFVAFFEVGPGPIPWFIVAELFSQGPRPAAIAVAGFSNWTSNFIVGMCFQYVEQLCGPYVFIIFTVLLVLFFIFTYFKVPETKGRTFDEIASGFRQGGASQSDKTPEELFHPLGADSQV
`CCC(CC)n1c(COC)cc2c3c(N)nc(N)nc3ccc21`: the inhibition (usually the drop in the measured response relative to a control, in per cent) worked out at 33.6%.
The same measure, in the same setting: as for `O=C1C[C@@H]([S+]([O-])Cc2nccs2)N1CCOCCCCCCc1ccc(Cl)cc1` (some centres undefined), the figure is 9.09%; as for `c1ccc2c(c1)cc(CNCCCN1CCN(CCCNCc3cc4ccccc4c4ccccc34)CC1)c1ccccc12`, -0.37%; as for `Cn1c2ccccc2c2c3ccccc3c(CNC(CO)(CO)CO)cc21`, 13.8%.
Same read-out and setting: the same measure for `CN1CCC(Oc2ccc(CN3CC[C@H](NC(=O)c4ccc(Cl)c(Cl)c4)C3)cc2Cl)C1` (some centres undefined): 15.3%; for `C[C@@H]1CN(C(c2cccc(O)c2)c2cccc(C(=O)N(C)c3cccc(F)c3)c2)[C@@H](C)CN1C(c1cccc(O)c1)c1cccc(C(=O)N(C)c2cccc(F)c2)c1` (some centres undefined): 3.79%.
As to `CC(C)(C)c1ccc(N2C(N)=NC(N)=NC2(C)C)cc1`, the inhibition is -0.57%.

Another test concerns the target Hexose transporter 1 (Plasmodium falciparum) (UniProt O97467). Nature of the test: ST_JUDE_LEISH: Cytotoxicity at 2uM final concentration against transgenic Leishmania Mexicana promastigotes LmPfHT that are glucose transport deficient and complemented with the Plasmodium falciparum hexose transporter. Activity is measured by DNA content using SYBR green in vitro. The class given is functional.
For `O=C(Nc1ccc(C(=O)N(Cc2ccc3c(c2)OCO3)C2CCCC2)cc1)c1cccs1`, the inhibition was determined as 0.69%.
On the same count and under the same terms, as for `COc1ccc2nccc(NCC3(O)CCN(CC(O)c4ccc5c(c4)NC(=O)CS5)CC3)c2n1` (centres undefined), the figure is 2.49%; as for `CC(C)CNC(=S)N1CCCN(c2nc3ccc(Cl)cc3s2)CC1`, 2.71%; as for `Nc1cccc(CNCc2ccc(-c3ccc(-c4nc5cc(C(F)(F)F)ccc5[nH]4)s3)cc2)c1`, 1.24%.
The same measure, in the same setting: as for `O=C(Nc1ccc(Cn2nc(Cl)c(N3CCCNCC3)cc2=O)cc1)c1ccc(-c2ccccc2)cc1`, the figure is 5.68%; as for `CCCN(Cc1nnc(-c2cccs2)o1)C(=O)CSc1nnnn1-c1ccc(C)c(C)c1`, 11.8%.
On the same count and under the same terms, as for `CCCCCOc1ccc(/N=C2\C=C(O)C(=O)c3ccccc32)cc1`, the figure is 2.9%; as for `CC(=O)Nc1cc(C(=O)Nc2cccc(-c3cccc(-c4nc5cccc(C)c5[nH]4)c3)c2)ccc1C`, 2.86%.
Regarding `CSCCC(C(=O)O)N1C(=O)c2ccccc2C1=O` (centres undefined), the inhibition is 1.03%.
Same read-out and setting: the same measure for `Cc1noc(-c2ccc(O)cc2O)c1-c1ccc2c(c1)OCCCO2`: 0.09%; for `O=C(NCCCCCN1CCC(c2c[nH]c3ccccc23)CC1)c1ccc(Cl)c(Cl)c1`: 4.92%.
Same read-out and setting: the same measure for `CCOc1ccc(-n2nc3c(Cl)nnc(-c4ccccc4)c3c2-c2ccccc2)cc1`: 6.02%; for `CCc1sc(N2CCN(C)CC2)nc1C(=O)Nc1ccc(F)cc1C(F)(F)F`: 1.37%.
Same read-out and setting: the same measure for `COc1ccc(-n2ccnc2SCC(=O)Nc2cccc(C(F)(F)F)c2)c(OC)c1`: 0.74%.
As for `O=C(Nc1cccc(CN2CCN(Cc3cccc(O)c3)CC2)c1)c1cc2ccccc2s1`, the inhibition came to 3.45%.
For the compound `CCNc1nc(OCC(F)(F)F)nc(N(c2ccccc2)c2ccccc2)n1`, the inhibition worked out at 1.48%.
Still for that read-out and setting: the same measure for `C=C(C)Cn1cc(C2CCN(CCCCNC(=O)c3sc(-c4ccc(Cl)cc4Cl)nc3CO)CC2)c2ccccc21`: -1.73%; for `ON=C(c1nc2ccccc2[nH]1)c1nc2ccccc2[nH]1`: -0.51%; for `Cc1cc(NC(=O)c2sc3ccccc3c2O)no1`: 1.84%.
On the same count and under the same terms, the same measure for `Cc1cccc2nc(-c3ccc(-c4cccc(NC(=O)CCc5c[nH]cn5)c4)s3)[nH]c12`: 2.05%; for `COc1ccc(-n2ccnc2SCC(=O)Nc2cc(Cl)ccc2OC)c(OC)c1`: -0.3%.
As for `Cc1cc(NC(=O)c2ccc(-c3ccccc3)cc2)no1`, the inhibition is 3.79%.
For the compound `O=C(C=CC(=O)N1CCCCC1)NCc1ccccc1`, the inhibition turned out to be 3.29%.
Turning to `CCC(N)(C#Cc1ccc(-c2c(C)[nH]c(C)c(Br)c2=O)cc1)CC`, the inhibition turned out to be 2.05%.
Same read-out and setting: the same measure for `COc1cc(CNCCCCCCNCc2cc(OC)cc3ccccc23)c2ccccc2c1`: 11.7%; for `CCCC(C)Nc1nc(C)cc(N[C@@H](Cc2ccccc2)C(=O)NCc2ccc(C)cc2)n1` (some centres undefined): 9.09%; for `CC(Cc1ccc(NC(=O)c2ccc(CNCCCCc3ccccc3)cc2)cc1)NCCc1cccc(Cl)c1` (centres undefined): 102%.
For the compound `Clc1ccc2c(NN=Cc3ccco3)ccnc2c1`, the inhibition came to 3.49%.
In the case of `CC1CC(NCCCNc2cc(=O)c3ccccc3[nH]2)c2c1cc(Cl)c(Cl)c2Cl` (centres undefined), the inhibition is -2.9%.
Still for that read-out and setting: the same measure for `COc1ccc(C(=O)CC(=O)c2ccc(OC)cc2OC)c(OC)c1`: 4.03%; for `Cc1cc(=O)[nH]c(-n2nc(C)cc2NC(=O)CC(c2ccccc2)c2ccccc2)n1`: 23.1%; for `N=C(N)NC(=O)Nc1ccc(Cl)c(C(F)(F)F)c1`: 2.97%.
In the case of `Cc1cc(NC(=O)Nc2ccc(C(C)C)cc2)c2ccccc2n1`, the inhibition worked out at 3.51%.
Still for that read-out and setting: the same measure for `CCC(CC)n1c(COC)cc2c3c(N)nc(N)nc3ccc21`: 51.1%; for `O=C1C[C@@H]([S+]([O-])Cc2nccs2)N1CCOCCCCCCc1ccc(Cl)cc1` (some centres undefined): 8.24%.
On the same count and under the same terms, the same measure for `c1ccc2c(c1)cc(CNCCCN1CCN(CCCNCc3cc4ccccc4c4ccccc34)CC1)c1ccccc12`: 0.84%.
The same measure, in the same setting: the same measure for `Cn1c2ccccc2c2c3ccccc3c(CNC(CO)(CO)CO)cc21`: 12.7%.
